This note sets out measurements from PubChem BioAssay.

For some of these results: Potency and affinity values are given separately. The source made the active and inactive calls.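 The calls were made as follows, unless noted: active = membrane potential signal rise above negative control mean plus 3 SD in both duplicates, also active in the earlier TRPC4 screen; inactive = the rest.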

Assay [1] deals with TRPC4 beta (transient receptor potential cation channel C4), mouse. Description: activators of mouse TRPC4 channel, confirmation, cell-based, Fluo4 calcium, HEK293 TRPC4beta/mu-opioid, duplicates, 10 µM (AID 2426;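 active = fluorescence ratio normalized to control raised more than 50% in primary screen plus both repeat runs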). The note with it: Fluo4 calcium fluorescence, at 10 µM; hits give high values.
Assay [2] relates to transient receptor potential cation channel C4 beta (TRPC4), mouse. Description: activators of mouse TRPC4 channel, confirmation, cell-based, second round, Fluo4, HEK293 TRPC4beta/mu-opioid, 1 µM (AID 2461;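 active = primary screen active and over 50% activation in each of two duplicate runs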). The settings on record: Fluo4 calcium fluorescence, at 1 µM; hits give high values.
In assay [3] the test system is TRPC4 (transient receptor potential cation channel C4 beta), mouse. The assay is described as follows: positive allosteric modulators of mouse TRPC4, confirmation, cell-based, second round, Fluo-4, HEK293 TRPC4beta/mu-opioid, 1 µM (AID 2554;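 active = primary screen hit whose fluorescence ratio, in both repeats, exceeds the weak agonist control mean by 3 SD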). The note with it: DAMGO EC20, Fluo-4 calcium flux, at 1 µM; hits give high values. In general terms: Calcium assays in cells follow changes in intracellular calcium, usually with a dye or a luminescent sensor.

In assay [4] the test system is TRPC4 beta (transient receptor potential cation channel C4), mouse. The assay is described as follows: positive allosteric modulators of mouse TRPC4, confirmation, cell-based, Fluo-4, HEK293 TRPC4beta/mu-opioid (AID 2555;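 active = primary screen hit whose calcium fluorescence ratio, in both repeats, exceeds the weak agonist control mean by 3 SD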). The note with it: DAMGO EC20, Fluo-4 calcium flux, at 10 µM; hits give high values.
Assay [5] deals with Short transient receptor potential channel 4 (Mus musculus) (UniProt Q9QUQ5). Description: inhibitors of mouse TRPC4 channel, confirmation, cell-based, Fluo4, HEK293 TRPC4beta/mu-opioid (AID 2636;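 active = calcium signal cut by more than 3 SD below the full-agonist control yet still positive, in both repeats and the earlier primary screen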). The note with it: DAMGO, Fluo4 calcium flux, at 10 µM; hits give high values.
The target is the same in assay [6]. Description: inhibitors of mouse TRPC4 channel, confirmation, cell-based, second round, Fluo4, HEK293 TRPC4beta/mu-opioid, 1 µM (AID 2637;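 active = calcium signal ratio cut to more than 3 SD under the fully stimulated control mean yet still positive, in both repeats and the primary screen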;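 as to inhibition: percent of integrated ratio relative to wells lacking test compound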). The settings on record: Fluo4 calcium flux, DAMGO, at 1 µM; hits give high values.
Assay [7] shares this target. The assay is described as follows: mouse TRPC4 channel activators, dose response, cell-based, HEK293 TRPC4/mu-opioid, Fluo-4 calcium (AID 434937;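 active = primary screen activator hit with a dose response curve and TRPC4 channel activation at any tested dose; inactive = no activation, no dose response, or not a primary hit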).
Assay [8] shares this target. The assay is described as follows: TRPC4 positive allosteric modulators, dose response, cell-based, HEK293 TRPC4/mu-opioid, Fluo-4 calcium, EC20 DAMGO (AID 434941;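 active = earlier screen potentiator hit that boosts the TRPC4 ion channel at some dose, with a dose response; inactive = no potentiation, no dose response, or not a prior hit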;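 also: calcium entry triggered by an EC20 dose of DAMGO at the co-expressed mu-opioid receptor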).
Assay [9] addresses Short transient receptor potential channel 6 (Mus musculus) (UniProt Q61143). Description: inhibition of mouse TRPC6 channel, confirmation, selectivity assay for TRPC4 inhibitor project, cell-based, HEK293, membrane potential dye, duplicate (AID 434948;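 active = active in primary screen and both duplicates, each dropping signal beyond three positive-control SD with fluorescence still positive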). The settings on record: HEK293 TRPC6, membrane potential dye fluorescence, at 10 µM, stimulated with maximal-effect acetylcholine; hits give high values.

For assay [10] the target is unchanged. The assay is described as follows: activation of mouse TRPC6 channel, confirmation, selectivity assay for TRPC4 activator project, cell-based, HEK293, membrane potential dye, duplicate (AID 434950). The settings on record: HEK293 TRPC6, membrane potential fluorescence, at 10 µM; hits give high values.
Assay [11] shares this target. The assay is described as follows: TRPC6 potentiation by TRPC4 potentiator hits, confirmation, selectivity assay for TRPC4 potentiator project, HEK293 cells, membrane potential dye, duplicate (AID 434952;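 active = compound raising the membrane signal above positive-control mean plus 3 SD in both repeats, and a primary screen hit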). The note with it: HEK293 TRPC6, membrane potential dye fluorescence, at 10 µM, maximal acetylcholine added after compound; hits give high values.
Assay [12] has as its target Short transient receptor potential channel 4 (Mus musculus) (UniProt Q9QUQ5). Description: calcium flux activators in TRPC4/5HT1a cells, counter-screen for TRPC4 activator project, cell-based, second counter screen, HEK293 TRPC4/5HT1a, Fluo-4 (AID 434977;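 active = calcium signal rise above buffer-control mean plus 5 SD in both duplicates, and also a hit in the primary screen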). The note with it: Fluo-4 calcium flux, at 10 µM; hits give high values.
Assay [13] is described as follows: calcium flux inhibitors in TRPC4/5HT1a cells, confirmation, counter-screen for TRPC4 inhibitor project, cell-based, second counter screen, HEK293 TRPC4/5HT1a, Fluo-4 (AID 434978;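 active = primary screen active whose calcium signal fell more than 3 SD beyond the full-serotonin control mean in both duplicate plates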;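 as to outcome: serotonin given first at submaximal then at maximal dose after compound preincubation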). The note with it: Fluo-4 calcium flux, at 10 µM, serotonin added to trigger calcium flux; hits give high values.
For assay [14], the system named is TRPC4 (mouse), co-expressed with 5HT1a in HEK293. Description: calcium flux potentiators in TRPC4/5HT1a cells, confirmation, counter-screen for TRPC4 potentiator project, cell-based, second counter screen, HEK293 TRPC4/5HT1a, Fluo-4 (AID 434979;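 active = signal rise over 3 SD above mean of control wells given weak agonist, in both repeats and first screen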). The note with it: Fluo-4 calcium flux, at 10 µM, serotonin added at its EC20 dose; hits give high values.
Assay [15] in a line: calcium flux activation in mu-opioid HEK293 cells, confirmation, counter-screen for TRPC4 activator project, cell-based, HEK293 mu-opioid receptor line (AID 449723;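 active = hit in primary screen, with calcium signal over 5 SD above buffer well mean in both duplicates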;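 also: counter screen cells carry the mu-opioid receptor alone and lack TRPC4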). The settings on record: Fluo-4 calcium fluorescence, at 10 µM; hits give high values.
Assay [16] can be described thus: calcium flux enhancement in mu-opioid HEK293 cells, confirmation, counter-screen for TRPC4 allosteric potentiator project, cell-based, HEK293 mu-opioid receptor line (AID 449724;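 active = calcium signal rise more than 3 SD above the low-dose agonist control mean, in both duplicate plates and the primary screen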;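 also: HEK293 cells carrying mu-opioid receptor only with no TRPC4 channel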). The note with it: Fluo-4 calcium flux, at 10 µM, compound added before EC20 DAMGO stimulus; hits give high values.

Chain of Short transient receptor potential channel 4 (Mus musculus) (Q9QUQ5 whole entry, looked up): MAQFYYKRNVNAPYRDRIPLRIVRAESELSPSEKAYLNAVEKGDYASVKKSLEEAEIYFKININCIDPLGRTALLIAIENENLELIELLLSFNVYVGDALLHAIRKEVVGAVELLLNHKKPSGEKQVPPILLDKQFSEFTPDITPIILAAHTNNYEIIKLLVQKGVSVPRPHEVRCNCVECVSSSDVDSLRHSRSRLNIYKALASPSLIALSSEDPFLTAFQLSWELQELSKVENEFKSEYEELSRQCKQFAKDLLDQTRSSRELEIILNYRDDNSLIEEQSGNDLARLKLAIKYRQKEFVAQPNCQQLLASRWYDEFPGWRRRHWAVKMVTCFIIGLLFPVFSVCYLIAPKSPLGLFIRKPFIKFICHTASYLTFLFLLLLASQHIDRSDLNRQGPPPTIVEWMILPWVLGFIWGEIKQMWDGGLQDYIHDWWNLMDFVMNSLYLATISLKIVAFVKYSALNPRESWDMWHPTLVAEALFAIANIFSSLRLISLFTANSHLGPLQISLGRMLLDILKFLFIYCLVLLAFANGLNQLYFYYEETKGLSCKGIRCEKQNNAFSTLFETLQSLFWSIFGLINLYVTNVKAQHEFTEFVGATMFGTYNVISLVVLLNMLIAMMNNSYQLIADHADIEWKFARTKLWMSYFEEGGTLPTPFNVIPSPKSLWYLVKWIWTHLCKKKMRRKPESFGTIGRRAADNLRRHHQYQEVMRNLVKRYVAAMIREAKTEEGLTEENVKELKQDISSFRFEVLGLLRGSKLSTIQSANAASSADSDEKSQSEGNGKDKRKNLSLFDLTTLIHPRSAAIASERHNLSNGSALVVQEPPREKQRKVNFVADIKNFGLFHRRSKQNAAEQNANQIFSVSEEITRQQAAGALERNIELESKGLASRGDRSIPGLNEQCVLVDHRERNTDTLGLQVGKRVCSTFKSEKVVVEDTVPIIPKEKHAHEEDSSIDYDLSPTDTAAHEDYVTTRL
Chain of Short transient receptor potential channel 6 (Mus musculus) (Q61143 whole entry, looked up): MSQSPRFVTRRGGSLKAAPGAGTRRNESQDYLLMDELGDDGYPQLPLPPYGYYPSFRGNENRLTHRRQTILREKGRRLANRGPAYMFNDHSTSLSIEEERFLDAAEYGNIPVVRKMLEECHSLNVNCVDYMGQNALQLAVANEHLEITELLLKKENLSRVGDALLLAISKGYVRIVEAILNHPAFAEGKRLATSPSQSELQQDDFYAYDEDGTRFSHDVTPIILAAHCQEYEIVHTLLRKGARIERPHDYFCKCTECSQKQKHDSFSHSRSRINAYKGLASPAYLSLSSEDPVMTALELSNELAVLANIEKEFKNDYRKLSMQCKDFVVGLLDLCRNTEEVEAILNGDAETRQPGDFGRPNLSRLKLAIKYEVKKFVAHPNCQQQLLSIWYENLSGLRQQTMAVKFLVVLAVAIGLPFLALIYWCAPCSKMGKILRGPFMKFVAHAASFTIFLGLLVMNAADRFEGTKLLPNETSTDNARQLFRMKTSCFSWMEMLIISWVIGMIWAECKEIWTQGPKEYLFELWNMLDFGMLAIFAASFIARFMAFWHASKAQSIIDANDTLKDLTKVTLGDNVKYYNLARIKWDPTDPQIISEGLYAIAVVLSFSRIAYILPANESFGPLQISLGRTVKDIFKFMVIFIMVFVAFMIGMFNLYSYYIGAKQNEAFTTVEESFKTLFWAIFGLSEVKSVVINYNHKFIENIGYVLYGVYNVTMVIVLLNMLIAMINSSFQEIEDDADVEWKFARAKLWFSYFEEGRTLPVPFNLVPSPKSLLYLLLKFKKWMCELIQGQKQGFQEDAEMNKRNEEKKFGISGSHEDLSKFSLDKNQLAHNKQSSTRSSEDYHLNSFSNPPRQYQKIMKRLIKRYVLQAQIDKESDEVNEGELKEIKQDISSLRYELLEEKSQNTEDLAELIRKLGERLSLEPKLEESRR

The term inhibition denotes the relative decrease from the control value, in per cent. As for `CCOC(=O)C1(Cc2ccccc2)CCN(CC2CC=CCC2)CC1` (stereo unspecified), the outcome in assay [1], in assay [2], in assay [3], in [4], in assay [6] and in [7] was inactive. Further, the result in assay [8], in assay [9], in [10], in [11], in assay [12] and in assay [13] was inactive. For the same molecule, the outcome in [14], in assay [15] and in assay [16] was inactive. In addition, in assay [5], the inhibition was 93% (active).
Turning to `Cc1ccc(-c2csc(NC(=O)C3CC=CCC3C(=O)O)c2C(=O)OC(C)C)cc1` (stereo unspecified), the outcome in assay [1], in assay [2], in [3], in assay [4], in assay [5] and in assay [6] was inactive. For the same molecule, the result in assay [7], in assay [8], in [9], in [10], in [11] and in [12] was inactive. Moreover, the result in assay [14], in assay [15] and in [16] was inactive. The inhibition in [13] is 20.1% (active).
As to `CC(C)NCC(O)COCCOc1ccc(C(C)(C)C)cc1` (stereo unspecified), the result in assay [1], in [2], in [3], in assay [4], in assay [7] and in [8] was inactive. Moreover, the outcome in [9], in assay [10], in assay [11], in [12], in [14] and in [15] was inactive. In assay [16], the result was inactive. Also, the values for the inhibition in assay [5], in assay [6] and in assay [13] were 97% (active), 59% (active) and 28.6% (active), respectively.
Turning to `N/C(Cc1cccc2ccccc12)=N\OC(=O)c1cccs1`, the outcome in [1], in assay [2], in assay [3], in assay [4], in assay [7] and in assay [8] was inactive. Also, the outcome in [9], in [10], in assay [11], in [12], in [13] and in assay [14] was inactive. Moreover, the outcome in [15] and in assay [16] was inactive. The inhibition in [5] was 54% (active); in assay [6], 55% (active).
Turning to `CCCc1nc(SC2CCCC2)c2c(=O)n(C)c(=O)n(C)c2n1`, the result in assay [1], in assay [2], in assay [3], in assay [4], in [5] and in [6] was inactive. The result in assay [7], in assay [8], in [9], in [10], in assay [11] and in [12] was inactive. Besides, the outcome in assay [14], in [15] and in assay [16] was inactive. The inhibition in assay [13] is 39.1% (active).
On to `Cc1cc(N2CCC(C)CC2)nc2cccc(O)c12`, for which the outcome in assay [1], in [2], in [3], in [4], in [7] and in [8] was inactive. Moreover, the result in assay [10], in assay [11], in assay [12], in assay [13], in assay [14] and in [15] was inactive. Further, the result in assay [16] was inactive. Further, the inhibition in [5] is 95% (active); in assay [6], 83% (active); in assay [9], 59% (active).
On to `Cc1ccc(Nc2cc(C)nc3ccc(C)cc23)cc1`, for which the result in [1], in assay [2], in assay [3], in assay [4], in assay [5] and in [6] was inactive. The result in assay [7], in assay [8], in assay [10], in [11], in assay [12] and in assay [14] was inactive. Also, the result in assay [15] and in assay [16] was inactive. Also, the inhibition in assay [9] was 35% (active); in [13] it was 25.7% (active).
Take `CN(C)C(CNC(=O)c1oc2ccccc2c1CSc1ncn[nH]1)c1ccco1` (stereo unspecified): the outcome in assay [1], in assay [2], in assay [3], in assay [4], in assay [7] and in assay [8] was inactive. In addition, the result in [9], in assay [10], in assay [11], in assay [12], in assay [13] and in assay [14] was inactive. Also, the result in assay [15] and in assay [16] was inactive. In addition, the inhibition in [5] is 85% (active); in assay [6], 48% (active).
In the case of `Cc1cc(N/N=C/c2ccccc2F)c2ccccc2n1`, the result in assay [1], in [2], in assay [3], in assay [4], in assay [7] and in assay [8] was inactive. The outcome in assay [9], in assay [10], in assay [11], in assay [12], in assay [14] and in assay [15] was inactive. In assay [16], the outcome was inactive. In addition, the results for the inhibition in assay [5], in [6] and in [13] were 97% (active), 67% (active) and 13.1% (active), respectively.
On to `O=C(CN1CCCCC1)N1c2ccccc2Oc2ccccc21`, for which the outcome in assay [1], in assay [2], in assay [3], in assay [4], in assay [6] and in assay [7] was inactive. Moreover, the outcome in assay [8], in [9], in assay [10], in assay [11], in [12] and in [14] was inactive. Besides, the result in assay [15] and in assay [16] was inactive. In addition, the results for the inhibition in assay [5] and in [13] were 95% (active) and 9.39% (active), respectively.
Regarding `COc1ccc(C2C(C(C)=O)=C(O)C(=O)N2c2ccc(Br)cc2)cc1` (stereo unspecified), the result in assay [1], in assay [2], in [3], in [4], in assay [7] and in assay [8] was inactive. For the same molecule, the call in assay [9], in assay [10], in [11], in assay [12], in assay [14] and in assay [15] was inactive. Further, the outcome in [16] was inactive. Besides, the values for the inhibition in [5], in [6] and in assay [13] were 84% (active), 62% (active) and 23.3% (active), respectively.
Take `Clc1ccc(C[n+]2cc(-c3ccccc3)n3c2CCC3)cc1Cl`: the outcome in [1], in assay [2], in [3], in assay [4], in assay [7] and in [8] was inactive. In addition, the call in [9], in [10], in assay [11], in assay [12], in assay [14] and in assay [15] was inactive. For the same molecule, the result in [16] was inactive. Further, the values for the inhibition in assay [5], in [6] and in assay [13] were 93% (active), 60% (active) and 25.4% (active), respectively.
In the case of `Cc1cccn2c(=O)c(/C=N/O)c(N3CCCC3)nc12`, the outcome in assay [1], in assay [2], in assay [3], in assay [4], in assay [7] and in assay [8] was inactive. For the same molecule, the result in assay [9], in assay [10], in [11], in assay [12], in assay [14] and in [15] was inactive. The outcome in assay [16] was inactive. For the same molecule, the values for the inhibition in assay [5], in assay [6] and in [13] were 57% (active), 72% (active) and 35% (active), respectively.
With `O=[N+]([O-])c1cccc(N(CC(O)CN2CCCC2)S(=O)(=O)c2ccccc2)c1` (stereo unspecified), the outcome in assay [1], in assay [2], in [3], in assay [4], in assay [6] and in assay [7] was inactive. Also, the result in assay [8], in [9], in assay [10], in [11], in assay [12] and in [13] was inactive. Further, the outcome in assay [14], in assay [15] and in [16] was inactive. Besides, the inhibition in [5] was 101% (active).
Take `CCC1CCCCN1CCN1C(=O)C2C(C(=O)Nc3ccc(OC)cc3)C3C=CC2(O3)C1C(=O)NC1CCCCC1` (stereo unspecified): the outcome in assay [1], in assay [2], in assay [3], in [4], in assay [7] and in assay [8] was inactive. In addition, the outcome in assay [9], in [10], in [11], in assay [12], in [13] and in assay [14] was inactive. In addition, the outcome in assay [15] and in [16] was inactive. Besides, the inhibition in [5] was 96% (active); in assay [6], 90% (active).
With `CCCCC(CC)c1nnc(NC(=O)c2cccs2)s1` (stereo unspecified), the outcome in assay [1], in assay [2], in [3], in assay [4], in [6] and in assay [7] was inactive. Further, the result in assay [8], in [9], in assay [10], in assay [11], in [12] and in assay [14] was inactive. Further, the result in assay [15] and in assay [16] was inactive. Moreover, the inhibition is 90% (active) in assay [5] and 40.9% (active) in assay [13].
